{"source": "PubChem BioAssay AID652016", "about": "(National Center for Advancing Translational Sciences (NCATS), 2013)", "note": "Inconclusive results are not listed. Entries that show only a call come without a potency. Activity calls are given as the source filed them. Calls follow the shape of the dose curve; as a rule, active = well fitted inhibition curve with a large enough effect; inconclusive = small, poorly fitted or top-dose-only effect; inactive = flat fitted curve, though single readings scatter. Potency is read from the fitted curve at half-maximal effect.", "data": [{"target": "Luciferin 4-monooxygenase (Photinus pyralis) (UniProt P08659)", "sequence (P08659 whole entry, looked up)": "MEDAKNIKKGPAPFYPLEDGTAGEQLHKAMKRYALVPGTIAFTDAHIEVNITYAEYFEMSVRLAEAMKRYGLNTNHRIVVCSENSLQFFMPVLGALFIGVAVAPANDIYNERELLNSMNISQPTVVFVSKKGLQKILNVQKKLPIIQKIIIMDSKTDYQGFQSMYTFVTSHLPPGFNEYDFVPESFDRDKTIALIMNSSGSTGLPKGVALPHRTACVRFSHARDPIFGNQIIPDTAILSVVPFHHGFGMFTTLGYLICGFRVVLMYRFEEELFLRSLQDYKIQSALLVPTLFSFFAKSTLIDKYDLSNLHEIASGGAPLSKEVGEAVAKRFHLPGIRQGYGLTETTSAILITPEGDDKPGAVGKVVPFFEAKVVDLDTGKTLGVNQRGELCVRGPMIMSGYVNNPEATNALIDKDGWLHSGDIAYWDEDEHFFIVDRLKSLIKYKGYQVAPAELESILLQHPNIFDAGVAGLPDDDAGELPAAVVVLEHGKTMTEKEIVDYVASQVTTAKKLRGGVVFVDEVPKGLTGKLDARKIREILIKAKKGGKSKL", "test": "qHTS Assay for Inhibitors of Firefly Luciferase from the GSK Published Protein Kinase Inhibitor Set", "details": "purified firefly luciferase, luminescence inhibition; series mostly up to 57.5 µM", "in_short": "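Enzyme-level luminescence assay: compounds titrated (about 60uM down to 300pM) into substrate buffer (10uM ATP, 10uM D-luciferin, pH 7.5 Tris acetate with Mg, Tween-20, BSA), then 10nM firefly luciferase added; read after ~5 min.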", "values": [{"smiles": "CCNC(=O)OC1CNC(C#Cc2cc3ncnc(Nc4ccc(OCc5cccc(F)c5)c(Cl)c4)c3s2)C1", "note": "(configuration not stated)", "Potency": "inactive"}, {"smiles": "NS(=O)(=O)c1ccc(N=Nc2c(O)[nH]c3ccc(-c4cnco4)cc23)cc1", "Potency": "inactive"}, {"smiles": "N#Cc1ccc(Oc2nccc(-c3c(-c4ccc(F)cc4)ncn3C3CCNCC3)n2)cc1", "Potency": "inactive"}, {"smiles": "N#Cc1c(NC(=O)c2ccccc2F)sc2c1CCCC2", "Potency": "819 nM (active)"}, {"smiles": "COc1ccc(-c2nn3ncccc3c2-c2ccnc(Nc3ccc(Cl)c(C(F)(F)F)c3)n2)cc1", "Potency": "inactive"}, {"smiles": "CCN1CCC(C(=O)Nc2n[nH]c3nnc(-c4cccc(F)c4F)cc23)CC1", "Potency": "inactive"}, {"smiles": "NS(=O)(=O)c1ccc(N=Nc2c(O)[nH]c3ccc(C(=O)NCCc4cnc[nH]4)cc23)cc1", "Potency": "inactive"}, {"smiles": "Fc1ccc(-c2ncn(C3CCNCC3)c2-c2ccnc(Oc3ccc(Oc4ccccc4)cc3)n2)cc1", "Potency": "inactive"}, {"smiles": "COc1cc2c(cc1Nc1nc(Nc3ccsc3C(N)=O)c3cc[nH]c3n1)N(C(=O)CN(C)C)CCC2", "Potency": "inactive"}, {"smiles": "COc1cc2ncnc(Nc3ccc4c(cnn4Cc4ccccc4)c3)c2cc1OC", "Potency": "inactive"}, {"smiles": "CC(Oc1cc(-n2cnc3ccc(OCC4CCN(C)CC4)cc32)sc1C(N)=O)c1ccccc1Cl", "note": "(configuration not stated)", "Potency": "inactive"}, {"smiles": "Clc1ccc(-c2nn3ncccc3c2-c2ccnc(Nc3ccccc3)n2)cc1", "Potency": "inactive"}, {"smiles": "Nc1nccc(-c2c(-c3ccc(F)cc3)ncn2CCCN2CCOCC2)n1", "Potency": "inactive"}, {"smiles": "Fc1ccc(Oc2nccc(-c3c(-c4ccc(F)cc4)ncn3C3CCNCC3)n2)cc1", "Potency": "inactive"}, {"smiles": "COc1cccc(C=NNc2ncnc3c2cnn3-c2cccc(OC)c2)c1", "Potency": "inactive"}, {"smiles": "Nc1nccc(-c2c(-c3ccc(F)cc3)ncn2C2CCNCC2)n1", "Potency": "inactive"}, {"smiles": "CCN(CC)Cc1ccc(Nc2nccc(-c3cnn4ncccc34)n2)cc1", "Potency": "inactive"}]}]}
